Reference: PubChem BioAssay (NCATS)
Records with an inconclusive call do not appear. Activity calls are given as the source filed them. Calls come from the whole dose curve; as a rule, active = well fitted inhibition curve with a large enough effect; inconclusive = small, poorly fitted or top-dose-only effect; inactive = flat fitted curve, though single readings scatter.

Tests used:
Test in all cases: qHTS profiling for inhibitors of Plasmodium falciparum proliferation (AID 504749); note: nearly all actives have a fitted effect of over 60% in size
Settings in all cases: P. falciparum in erythrocytes, SYBR Green DNA, 72 h; series mostly up to 12.8 µM
AA1029 = tested on: AA1029
How it was run: (§1)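 SYBR Green fluorescence of parasite DNA, read after lysis and overnight dark incubation, measured growth over 72 h in erythrocyte culture at 0.3% parasitemia and 2.5% hematocrit. Data normalised to DMSO and 0.29 uM artemisinin, with plate-drift correction.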

C2A = tested on: C2A
How it was run: as §1

CP211 = tested on: CP211
How it was run: as §1

CP217 = tested on: CP217
How it was run: as §1

CP250 = tested on: CP250
How it was run: as §1

CP252 = tested on: CP252
How it was run: as §1

CP256 = tested on: CP256
How it was run: as §1

CP262 = tested on: CP262
How it was run: as §1

CP269 = tested on: CP269
How it was run: as §1

CP325 = tested on: CP325
How it was run: as §1

CP329 = tested on: CP329
How it was run: as §1

ECU = tested on: ECU
How it was run: as §1

FAB9 = tested on: FAB9
How it was run: as §1

N140 = tested on: N140
How it was run: as §1

P93_24 = tested on: P93_24
How it was run: as §1

PAD = tested on: PAD
How it was run: as §1

PC15 = tested on: PC15
How it was run: as §1

PC26 = tested on: PC26
How it was run: as §1

SC27B = tested on: SC27B
How it was run: as §1

TAB165 = tested on: TAB165
How it was run: as §1

Measured: Potency

NS(=O)(=O)c1cc([C@@]2(O)NC(=O)c3ccccc32)ccc1Cl
inactive: AA1029 | C2A | CP211 | CP217 | CP250 | CP252 | CP256 | CP262 | CP269 | CP325 | CP329 | ECU | FAB9 | N140 | P93_24 | PAD | PC15 | PC26 | SC27B | TAB165

C[N+]1(C)CCC[C@@H](OC(=O)C(O)(c2ccccc2)c2ccccc2)C1
inactive: AA1029 | C2A | CP211 | CP217 | CP250 | CP252 | CP256 | CP262 | CP269 | CP325 | CP329 | ECU | FAB9 | N140 | P93_24 | PAD | PC15 | PC26 | SC27B | TAB165

COc1ccccc1OC[C@H](O)COC(N)=O
inactive: AA1029 | C2A | CP211 | CP217 | CP250 | CP252 | CP256 | CP262 | CP269 | CP325 | CP329 | ECU | FAB9 | N140 | P93_24 | PAD | PC15 | PC26 | SC27B | TAB165

CCCN[C@@H](C)C(=O)Nc1c(C)csc1C(=O)OC
inactive: AA1029 | C2A | CP211 | CP217 | CP250 | CP252 | CP256 | CP262 | CP269 | CP325 | CP329 | ECU | FAB9 | N140 | P93_24 | PAD | PC15 | PC26 | SC27B | TAB165

CC1(C)Oc2ccc(C#N)cc2[C@H](N2CCCC2=O)[C@H]1O
inactive: AA1029 | C2A | CP211 | CP217 | CP250 | CP252 | CP256 | CP262 | CP269 | CP325 | CP329 | ECU | FAB9 | N140 | P93_24 | PAD | PC15 | PC26 | SC27B | TAB165

COc1ccc(C[C@@H]2c3cc(OC)c(OC)cc3CC[N@+]2(C)CCC(=O)OCCCCCOC(=O)CC[N@@+]2(C)CCc3cc(OC)c(OC)cc3[C@H]2Cc2ccc(OC)c(OC)c2)cc1OC
inactive: AA1029 | C2A | CP211 | CP217 | CP250 | CP252 | CP256 | CP262 | CP269 | CP325 | CP329 | ECU | FAB9 | N140 | P93_24 | PAD | PC15 | PC26 | SC27B | TAB165

C[C@@H]1COc2c(N3CCN(C)CC3)c(F)cc3c(=O)c(C(=O)O)cn1c23
inactive: AA1029 | C2A | CP211 | CP217 | CP250 | CP252 | CP256 | CP262 | CP269 | CP325 | CP329 | ECU | FAB9 | N140 | P93_24 | PAD | PC15 | PC26 | SC27B | TAB165

CC1(C)S[C@@H]2[C@H](NC(=O)[C@H](C(=O)O)c3ccsc3)C(=O)N2[C@H]1C(=O)O
inactive: AA1029 | C2A | CP211 | CP217 | CP250 | CP252 | CP256 | CP262 | CP269 | CP325 | CP329 | ECU | FAB9 | N140 | P93_24 | PAD | PC15 | PC26 | SC27B | TAB165

Cn1c(=O)c2c(ncn2C[C@@H](O)CO)n(C)c1=O
inactive: AA1029 | C2A | CP211 | CP217 | CP250 | CP252 | CP256 | CP262 | CP269 | CP325 | CP329 | ECU | FAB9 | N140 | P93_24 | PAD | PC15 | PC26 | SC27B | TAB165

NC(N)=NC[C@@H]1COC2(CCCCC2)O1
inactive: AA1029 | C2A | CP211 | CP217 | CP250 | CP252 | CP256 | CP262 | CP269 | CP325 | CP329 | ECU | FAB9 | N140 | P93_24 | PAD | PC15 | PC26 | SC27B | TAB165

CCN1C(=O)N[C@@H](c2ccccc2)C1=O
inactive: AA1029 | C2A | CP211 | CP217 | CP250 | CP252 | CP256 | CP262 | CP269 | CP325 | CP329 | ECU | FAB9 | N140 | P93_24 | PAD | PC15 | PC26 | SC27B | TAB165

CCN[C@@H]1C[C@H](C)S(=O)(=O)c2sc(S(N)(=O)=O)cc21
inactive: AA1029 | C2A | CP211 | CP217 | CP250 | CP252 | CP256 | CP262 | CP269 | CP325 | CP329 | ECU | FAB9 | N140 | P93_24 | PAD | PC15 | PC26 | SC27B | TAB165

CC(=O)N(CC(O)CN(C(C)=O)c1c(I)c(C(=O)NC[C@@H](O)CO)c(I)c(C(=O)NC[C@@H](O)CO)c1I)c1c(I)c(C(=O)NC[C@@H](O)CO)c(I)c(C(=O)NC[C@@H](O)CO)c1I
inactive: AA1029 | C2A | CP211 | CP217 | CP250 | CP252 | CP256 | CP262 | CP269 | CP325 | CP329 | ECU | FAB9 | N140 | P93_24 | PAD | PC15 | PC26 | SC27B | TAB165
